Rows were chosen to be rich in hits. Some 31% of all compounds tested hit in one or more screens of this group.
CYP2C19 inh = human CYP2C19 inhibition; inhibition, % at 5 µM; CYP2C19 Supersomes, luciferin-H EGE luminescence, 30 min; hit rate 21% among 96,000;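 active means CYP2C19 inhibition above a set limit at 5 µM in the primary screen, cut at about 50% in these data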;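 further: plate controls were negative control wells for no effect and 2.5 mM tranylcypromine positive control for full effect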
CYP2C9 inh = human CYP2C9 inhibition | AID 777 | hit rate 20% among 96,000 | inhibition, % at 5 µM | CYP2C9 Supersomes, luciferin-H conversion, luminescence;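 active means blocking of liver enzyme CYP2C9 beyond about 50% at 5 µM, limit read from the data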
Target sequence (P11712 whole entry, looked up): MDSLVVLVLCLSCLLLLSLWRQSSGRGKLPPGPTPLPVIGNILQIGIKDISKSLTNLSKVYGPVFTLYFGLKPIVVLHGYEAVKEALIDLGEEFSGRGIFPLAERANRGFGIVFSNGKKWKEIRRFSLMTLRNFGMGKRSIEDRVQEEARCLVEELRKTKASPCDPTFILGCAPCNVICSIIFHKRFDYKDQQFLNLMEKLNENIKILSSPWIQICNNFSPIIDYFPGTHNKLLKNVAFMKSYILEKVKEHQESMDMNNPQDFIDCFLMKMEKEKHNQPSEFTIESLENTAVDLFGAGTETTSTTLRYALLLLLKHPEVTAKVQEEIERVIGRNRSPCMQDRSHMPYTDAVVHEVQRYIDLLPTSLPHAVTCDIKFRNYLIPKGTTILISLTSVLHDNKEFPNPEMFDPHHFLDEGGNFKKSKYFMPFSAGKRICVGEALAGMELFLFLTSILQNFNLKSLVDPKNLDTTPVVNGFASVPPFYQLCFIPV
CYP2C9 act = activators of human CYP2C9; hit rate 1.4% among 96,000; P11712; activation factor at 5 µM; recombinant CYP2C9, luciferin-H conversion, luminescence; active compounds read high; factor 1 = untreated enzyme, 0 = blocked;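 active means activation factor of 2 or more for CYP2C9 at a 5 µM dose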;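 further: 0 = sulfaphenazole-blocked wells and 1 = vehicle-only wells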
CYP2C19 act = activators of human cytochrome P450 2C19 | 96,000 tested, under 10 active | activation factor at 5 µM | P33261 | recombinant CYP2C19, luciferin-H EGE luminescence; active compounds read high; 0 = fully inhibited enzyme, 1 = untreated enzyme;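 active means activation factor of at least 2 at 5 µM in the primary screen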;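 further: 0 = wells with 2.5 mM tranylcypromine and 1 = vehicle-only wells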
* = called active by the depositor.

SMILES	CYP2C19 inh	CYP2C9 inh	CYP2C9 act	CYP2C19 act
CC(=O)Nc1ccc(NC(=O)CSc2ccc(C)cc2)cc1	70*	81*	0.2	0.3
CCc1cc2c(SCC(=O)O)ncnc2s1	-16	-17	1.2	1.2
O=C(Cc1ccccc1)NCCc1cn2ccsc2n1	22	0	1	0.8
COc1ccc(CC(C(=O)Nc2cccc(F)c2)c2nn[nH]n2)c(OC)c1 (configuration not stated)	29	32	0.7	0.7
CCOC(=O)Cc1csc(NC(=O)c2cccnc2)n1	14	10	0.9	0.9
O=c1cc(C(F)F)oc2c1ccc1ccccc12	34	-24	1.2	0.7
O=C(O)c1cc(Cl)c2ccccc2c1O	20	79*	0.2	0.8
CCc1cc(=O)oc2cc(OC(C)C(=O)O)c(Cl)cc12 (configuration not stated)	-12	21	0.8	1.1
CCC(C)NC(=O)c1cnn2c1NC(c1ccc3c(c1)OCO3)CC2C(F)(F)F (configuration not stated)	-1	2	1	1
CCc1ccc(NC(=O)C2CC(=O)N(C(C)C)C2)cc1 (configuration not stated)	-14	-20	1.2	1.1
COCCNC(=O)CN(C)S(=O)(=O)c1ccc2c(c1)OCCO2	24	-80	1.8	0.8
O=S(Cc1cc(Sc2ccccc2)nc(-c2ccccc2)n1)c1ccccc1 (configuration not stated)	98*	94*	0.1	0
Cn1c(Cc2cccs2)nnc1SCc1nc2ccccc2[nH]1	59*	3	1	0.4
Cn1cc(/C(Cc2ccccc2)=N\O)c2ccccc21	59*	10	0.9	0.4
Cc1ccccc1CSc1nnc(C)c(=O)[nH]1	-14	63*	0.4	1.1
CCCCC(=O)N(CCOC)c1nnc(-c2ccc(OC)cc2)s1	16	1	1	0.8
CCC1(c2ccccc2)NC(=O)N(CC(=O)Nc2cccc(C#N)c2)C1=O (configuration not stated)	71*	46	0.5	0.3
CCC1(C)Cc2c(c(=O)n(-c3ccccc3)c3ncnc(N)c23)CO1 (configuration not stated)	-15	-4	1	1.2
O=C1COc2ccc(C(=O)c3ccccc3C(=O)NCc3ccco3)cc2N1	67*	10	0.9	0.3
CC(Oc1ccc(Cl)cc1Cl)C(=O)NCCCN(C)C (configuration not stated)	8	-4	1	0.9
O=[N+]([O-])c1ccc(O)c(-c2nn[nH]n2)c1	70*	83*	0.2	0.3
O=C(CSc1nc(-c2ccco2)cc(C(F)(F)F)n1)NCCCn1ccnc1	91*	96*	0	0.1
ONC(=Nc1ccccc1)c1ccc(Cl)cc1	90*	49	0.5	0.1
CCC1(C)Cc2c(sc3nnn(Cc4ccccc4Cl)c(=O)c23)CO1 (configuration not stated)	42	76*	0.2	0.6
Cn1nc(-c2ccc(N3CCOCC3)c(NS(=O)(=O)c3ccc(Cl)cc3)c2)c2ccccc2c1=O	86*	84*	0.2	0.1
SMILES	CYP2C19 inh	CYP2C9 inh	CYP2C9 act	CYP2C19 act
O=Cc1ccc2noc(-c3ccc(F)cc3)c2c1	39	7	0.9	0.6
O=C(COC(=O)CCCSc1nc2ccccc2[nH]1)NC(=O)NC1CCCC1	13	-52	1.5	0.9
C=CCn1c(O)c(C(CC)=NCc2cccnc2)c(=O)[nH]c1=O	54*	26	0.7	0.5
O=C1c2ccccc2C(=O)N1CCc1nc(-c2ccncc2)no1	97*	72*	0.3	0
O=C1CCc2cc(S(=O)(=O)N3CCCC3C(=O)NC3CCCCCCC3)ccc2N1 (configuration not stated)	20	81*	0.2	0.8
CCc1ccc(C(=O)CN(C#N)c2nc(C)cc(C)n2)cc1	27	-71	1.7	0.7
COc1ccc(C(=O)Nn2c(SCC(=O)c3ccc(Cl)cc3)nc3ccccc3c2=O)cc1	25	82*	0.2	0.8
COc1ccc(C2C(C(=O)N3CCN(c4ccccc4)CC3)c3ccccc3C(=O)N2C)cc1OC (configuration not stated)	35	73*	0.3	0.7
COc1cc(OC)c(OC)cc1/C=N/NC(=O)CC1C(=O)NN=C1C (configuration not stated)	-8	-9	1.1	1.1
CCCS(=O)(=O)N1CCC(C(=O)NCc2ccco2)CC1	2	7	0.9	1
COCCNc1nc2ccccc2nc1NS(=O)(=O)c1ccc(C)cc1C	24	98*	0	0.8
O=C(NCCc1ccccc1)C1CC(c2ccccc2O)=NO1 (configuration not stated)	87*	33	0.7	0.1
CCn1c(=O)cc(SCC(=O)NCc2ccc(C)o2)c2ccccc21	32	-100	2*	0.7
Clc1ccc(SCc2nc3ccccc3[nH]2)cc1	100*	54*	0.5	0
O=C(O)C1C2C=CC(C2)C1C(=O)NCCc1ccccc1 (configuration not stated)	3	7	0.9	1
CC(=O)Nc1cccc(C(=O)/C=C/c2ccco2)c1	47	-126	2.3*	0.5
Cc1cc(C)n(-c2c(F)c(F)c(CN3CCOCC3)c(F)c2F)n1	3	18	0.8	1
COC(=O)CSc1nnc([C@H](CC(C)C)NC(=O)OC(C)(C)C)o1	66*	6	0.9	0.3
FC(F)(F)c1cccc(N2CCN(c3nnnn3-c3ccccc3)CC2)c1	98*	100*	0	0
CC(=O)Oc1cc2oc(=O)cc(C)c2cc1OC(C)=O	-2	-6	1.1	1
Cc1ccc(S(=O)(=O)NCCOC(=O)Nc2sc(=S)n(C)c2C)cc1	73*	-3	1	0.3
CC(O)c1cc2c(cc1NC(=O)c1cnn3c1NC(c1ccco1)CC3C(F)(F)F)OCO2 (configuration not stated)	3	14	0.9	1
CCOC(=O)c1sc2nc(CC(=O)OC)nc(NCc3ccco3)c2c1C	61*	84*	0.2	0.4
Cc1ccc(CON=C2CCN(c3ncc(C(F)(F)F)cc3Cl)CC2)cc1	23	21	0.8	0.8
C=CCNC(=O)c1cccc(C(F)(F)F)c1	10	5	1	0.9
SMILES	CYP2C19 inh	CYP2C9 inh	CYP2C9 act	CYP2C19 act
CCOC(=O)c1[nH]c2cc3c(cc2c1NC(=O)CN1CCCCC1C)OCO3 (configuration not stated)	49	49	0.5	0.5
N#CC1=C(S)N=C(N)C(c2nc(-c3ccccc3)cs2)C12CCCCC2 (configuration not stated)	60*	67*	0.3	0.4
Cc1ccc(Nc2c3c(nc4ncnn24)CC(C)CC3)cc1 (configuration not stated)	22	23	0.8	0.8
CCC1Oc2ccc(C)cc2N(CC(=O)NCCN2CCCCCC2)C1=O (configuration not stated)	6	9	0.9	0.9
COc1cc(C(=O)NCCC(=O)NC2CCCCCCC2)cc(OC)c1OC	83*	37	0.6	0.2
CC1CC(=O)Nc2ccccc2S1(=O)=O (configuration not stated)	9	-20	1.2	0.9
CCOc1ccccc1CN1CCN(S(=O)(=O)CC)CC1	38	9	0.9	0.6

From PubChem
